The source of these data is PubChem BioAssay.

Experiment [1] in a line: small molecules captured by biotinylated probe aFSTL3 – biochemical, small-molecule microarray, fluorescence 635/667, stem cell growth factor project, primary screen (AID 1064).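 Note: measures binding of the biotinylated anti-FSTL3 antibody to printed compounds.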 The conditions noted are these: higher = more signal.
Experiment [2] in a line: binders from COS7 lysate, DM2A8 probe, primary screen, torsin A project, cell lysate, small-molecule microarray, fluorescence 635/667 (AID 1065). Conditions: higher = more signal, COS7 lysate expressing mutant human TOR1A.
The nature of experiment [3]: small molecules captured by biotinylated probe aFGF2 – biochemical, small-molecule microarray, fluorescence 635/667, stem cell growth factor project, primary screen (AID 1067).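 Note: measures binding of biotinylated aFGF2 protein to printed compounds on slides; z-score merges feature fluorescence and signal-to-noise across triplicate slides.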 Conditions: higher = more signal.
Experiment [4] in a line: small molecules captured by biotinylated probe aFGF10 – biochemical, small-molecule microarray, fluorescence 635/667, stem cell growth factor project, primary screen (AID 1071).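 Note: score merges 667 nm spot intensity and signal to noise from triplicate slides.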 The conditions noted are these: higher = more signal.
The target of experiment [5] is Neurogenic locus notch homolog protein 2 (Homo sapiens) (UniProt Q04721). Put plainly: small molecules binding Notch2 protein – biochemical, small-molecule microarray, 635 nm fluorescence, stem cell growth factors, primary screen (AID 1073). Conditions: higher = more signal.
The target of experiment [6] is Pro-neuregulin-1, membrane-bound isoform (Homo sapiens) (UniProt Q02297). In words: small molecules binding neuregulin-1 protein – biochemical, small-molecule microarray, fluorescence 635/667, psychiatric disease protein project, primary screen (AID 1075).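 Note: score combines 667 nm spot fluorescence with signal to noise.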 The conditions noted are these: NRG1 binding, 635 nm fluorescence, higher = more signal.
In experiment [7] the test system is Neuregulin-1 EGF-like domain. In words: small molecules binding NRG1 EGF domain – biochemical, small-molecule microarray, 635 nm fluorescence, primary screen (AID 1081).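 Note: binding of the protein to compounds printed on small-molecule microarray slides.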 Conditions: higher = more signal.
Experiment [8] in a line: FRG1 expression reporter modulators in myotubes – cell-based, C2C12 myotubes, firefly/Renilla luciferase, luminescence, FRG1 inhibition for FSHD, primary screen (AID 1084). The conditions noted are these: FRG1 promoter luciferase, higher = more signal, called active from +8 up or from −8 down.
Experiment [9] in a line: small molecules captured by biotinylated probe aFST – biochemical, small-molecule microarray, fluorescence 635/667, stem cell growth factor project, primary screen (AID 1086).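 Note: score merges 667 nm fluorescence with signal-to-noise of each printed compound spot.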 The conditions noted are these: higher = more signal.
Experiment [10] in a line: binders of probe aHhip on microarray, primary screen, stem cell growth factor project, biochemical, small-molecule microarray, fluorescence 635/667 (AID 1087).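 Note: score merges spot fluorescence at 667nm with spot signal to noise ratio.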 Conditions: higher = more signal.
Experiment [11] has as its system PRMT1 (protein arginine N-methyltransferase 1). In words: small molecules binding arginine methyltransferase PRMT1 – biochemical, small-molecule microarray, 635 nm fluorescence, primary screen (AID 1088).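 Note: binding of Prmt1 protein to compounds spotted on small-molecule microarray slides.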 Conditions: higher = more signal.
Experiment [12] is described as follows: growth effects on S. cerevisiae YJM789 – YJM789 clinical isolate, OD600, 24 h, basal, primary screen (AID 1089).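 Note: growth of clinical yeast isolate S. cerevisiae YJM 789 seeded 1000 cells per well; test concentration not given here.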 The conditions noted are these: higher = more signal, called active from +8 up or from −8 down.
The nature of experiment [13]: S. pombe growth modifiers, basal conditions – strain 972, OD600, 24 h, no modulator, primary screen (AID 1090).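 Note: basal condition with compound alone and no growth modifier present; test concentration not given here.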 Conditions: S. pombe 972 growth, higher = more signal, called active from +8 up or from −8 down.
Experiment [14] is described as follows: budding yeast growth modifiers under rapamycin – strain BY4716, OD600, 96 h, primary screen (AID 1091). Note: test concentration not given here. Conditions: S. cerevisiae BY4716 + rapamycin, higher = more signal, called active from +8 up or from −8 down.
Experiment [15] deals with Torsin-1A-interacting protein 2 (Homo sapiens) (UniProt Q8NFQ8). In words: small molecules binding lysate-expressed LULL1 – cell lysate, human LULL1 lysate, 635/667 nm fluorescence, primary screen (AID 1092).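 Note: probe is lysate of COS7 cells overexpressing human LULL1; score merges per-feature 667 nm fluorescence with signal-to-noise.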 Conditions: small-molecule microarray, hLULL1 lysate binding, 635 nm fluorescence; higher = more signal.
The nature of experiment [16]: optical density change of DRC41 E. coli – strain DRC41, OD650, 24 h, E. coli filamentation project, primary screen (AID 1093).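 Note: MC1000 strain lacking acrAB efflux and sulA so SOS filamentation is blocked; test concentration not given here.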 Conditions: E. coli DRC41 growth, higher = more signal, called active from +8 up or from −8 down.
The nature of experiment [17]: probe aLefty2 binding to arrayed compounds – biochemical, biotinylated probe, 635/667 nm fluorescence, primary screen (AID 1094).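 Note: score merges spot fluorescence near 667 nm with spot signal-to-noise ratio.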 Conditions: small-molecule microarray, higher = more signal.
In experiment [18] the test system is Noggin (protein binding on small-molecule microarray). Put plainly: small molecules binding Noggin protein – biochemical, 635/667 nm fluorescence, primary screen (AID 1095).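 Note: score merges 667 nm feature fluorescence with signal to noise over triplicate slides.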 The conditions noted are these: 635 nm fluorescence, higher = more signal.
Experiment [19] has as its target Neurogenic locus notch homolog protein 3 (Homo sapiens) (UniProt Q9UM47). In words: small molecules binding NOTCH3 protein – biochemical, 635/667 nm fluorescence, primary screen (AID 1096). Conditions: small-molecule microarray, 635 nm fluorescence, higher = more signal.
A short description of experiment [20]: probe aEGFR binding to arrayed compounds – biochemical, biotinylated probe, 635/667 nm fluorescence, primary screen (AID 1097).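 Note: probe is a biotinylated anti-EGFR antibody binding compounds printed on slides; score combines fluorescence near 667 nm and signal to noise of each spot.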 The conditions noted are these: small-molecule microarray, higher = more signal.

Molecules are shown by their SMILES. Activity calls are given as the source filed them.

Sequence of Torsin-1A-interacting protein 2 (Homo sapiens) (Q8NFQ8 whole entry, looked up): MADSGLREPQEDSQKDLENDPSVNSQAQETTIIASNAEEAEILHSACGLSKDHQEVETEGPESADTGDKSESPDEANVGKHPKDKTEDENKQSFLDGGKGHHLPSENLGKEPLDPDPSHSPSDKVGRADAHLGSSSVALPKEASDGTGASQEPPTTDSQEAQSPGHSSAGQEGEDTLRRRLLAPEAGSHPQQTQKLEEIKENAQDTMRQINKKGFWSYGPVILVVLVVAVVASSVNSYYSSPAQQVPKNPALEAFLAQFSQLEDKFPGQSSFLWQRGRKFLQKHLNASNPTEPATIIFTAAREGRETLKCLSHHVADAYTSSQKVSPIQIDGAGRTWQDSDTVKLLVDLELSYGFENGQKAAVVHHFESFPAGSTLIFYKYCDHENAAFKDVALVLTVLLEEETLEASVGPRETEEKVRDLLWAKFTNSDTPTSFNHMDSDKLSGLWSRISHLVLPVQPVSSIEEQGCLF
Sequence of Neurogenic locus notch homolog protein 3 (Homo sapiens) (Q9UM47 whole entry, looked up): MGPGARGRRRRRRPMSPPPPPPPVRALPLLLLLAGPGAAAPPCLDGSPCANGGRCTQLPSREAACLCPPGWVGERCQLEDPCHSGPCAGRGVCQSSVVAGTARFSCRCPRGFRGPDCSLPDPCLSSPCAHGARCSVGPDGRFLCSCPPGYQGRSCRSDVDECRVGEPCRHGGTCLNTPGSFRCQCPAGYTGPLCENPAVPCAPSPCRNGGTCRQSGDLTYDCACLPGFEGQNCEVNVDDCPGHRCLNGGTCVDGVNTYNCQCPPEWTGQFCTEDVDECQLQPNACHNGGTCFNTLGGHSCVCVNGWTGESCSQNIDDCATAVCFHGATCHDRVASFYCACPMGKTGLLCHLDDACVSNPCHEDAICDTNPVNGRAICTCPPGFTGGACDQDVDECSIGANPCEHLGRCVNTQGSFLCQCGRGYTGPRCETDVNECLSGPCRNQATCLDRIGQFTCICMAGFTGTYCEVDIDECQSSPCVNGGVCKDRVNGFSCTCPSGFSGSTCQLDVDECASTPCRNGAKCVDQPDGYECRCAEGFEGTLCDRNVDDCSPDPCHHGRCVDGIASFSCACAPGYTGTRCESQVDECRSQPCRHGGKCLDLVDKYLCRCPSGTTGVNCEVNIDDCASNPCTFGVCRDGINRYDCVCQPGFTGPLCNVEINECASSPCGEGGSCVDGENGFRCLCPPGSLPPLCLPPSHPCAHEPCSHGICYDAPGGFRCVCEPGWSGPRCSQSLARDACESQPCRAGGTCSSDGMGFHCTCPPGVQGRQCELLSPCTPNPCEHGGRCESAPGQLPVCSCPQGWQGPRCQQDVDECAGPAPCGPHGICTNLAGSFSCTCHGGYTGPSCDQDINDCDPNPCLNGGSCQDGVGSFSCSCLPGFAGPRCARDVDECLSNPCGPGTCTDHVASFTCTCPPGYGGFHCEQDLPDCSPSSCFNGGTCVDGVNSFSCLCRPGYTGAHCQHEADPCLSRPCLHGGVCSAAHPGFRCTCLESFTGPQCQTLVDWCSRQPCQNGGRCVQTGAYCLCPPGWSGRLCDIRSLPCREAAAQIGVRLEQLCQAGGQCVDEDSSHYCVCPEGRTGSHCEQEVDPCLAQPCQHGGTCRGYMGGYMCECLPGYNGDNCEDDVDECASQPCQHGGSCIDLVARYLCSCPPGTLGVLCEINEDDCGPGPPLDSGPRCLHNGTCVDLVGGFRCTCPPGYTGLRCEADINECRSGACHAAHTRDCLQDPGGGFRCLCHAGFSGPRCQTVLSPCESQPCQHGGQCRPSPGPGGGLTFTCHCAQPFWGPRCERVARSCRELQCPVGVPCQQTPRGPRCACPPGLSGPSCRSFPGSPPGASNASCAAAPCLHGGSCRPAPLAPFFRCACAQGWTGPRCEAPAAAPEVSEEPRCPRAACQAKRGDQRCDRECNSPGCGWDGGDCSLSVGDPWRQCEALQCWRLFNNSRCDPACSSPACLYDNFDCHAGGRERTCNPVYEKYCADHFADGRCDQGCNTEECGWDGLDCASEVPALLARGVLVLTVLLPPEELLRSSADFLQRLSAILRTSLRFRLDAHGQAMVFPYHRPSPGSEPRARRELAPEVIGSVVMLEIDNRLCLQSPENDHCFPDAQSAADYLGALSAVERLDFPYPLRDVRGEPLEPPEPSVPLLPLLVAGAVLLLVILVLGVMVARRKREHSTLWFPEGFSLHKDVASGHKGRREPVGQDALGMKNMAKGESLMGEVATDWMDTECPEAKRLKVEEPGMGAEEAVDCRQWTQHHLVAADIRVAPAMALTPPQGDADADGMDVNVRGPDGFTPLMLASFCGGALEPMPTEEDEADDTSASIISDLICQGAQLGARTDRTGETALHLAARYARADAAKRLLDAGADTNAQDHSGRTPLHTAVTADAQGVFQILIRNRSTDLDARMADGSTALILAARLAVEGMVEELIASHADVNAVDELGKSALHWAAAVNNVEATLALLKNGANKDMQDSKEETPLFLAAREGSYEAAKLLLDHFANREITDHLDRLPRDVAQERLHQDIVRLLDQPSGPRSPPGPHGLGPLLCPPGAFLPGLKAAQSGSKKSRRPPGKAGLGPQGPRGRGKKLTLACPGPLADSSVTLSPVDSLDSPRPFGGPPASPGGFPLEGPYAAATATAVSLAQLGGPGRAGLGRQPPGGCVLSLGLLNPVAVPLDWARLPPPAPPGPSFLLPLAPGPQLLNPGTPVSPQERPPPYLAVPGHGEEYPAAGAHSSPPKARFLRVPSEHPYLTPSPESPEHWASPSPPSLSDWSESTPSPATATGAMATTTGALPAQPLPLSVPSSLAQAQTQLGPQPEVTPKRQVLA
Sequence of Pro-neuregulin-1, membrane-bound isoform (Homo sapiens) (Q02297 whole entry, looked up, the tested form may be a part, canonical isoform): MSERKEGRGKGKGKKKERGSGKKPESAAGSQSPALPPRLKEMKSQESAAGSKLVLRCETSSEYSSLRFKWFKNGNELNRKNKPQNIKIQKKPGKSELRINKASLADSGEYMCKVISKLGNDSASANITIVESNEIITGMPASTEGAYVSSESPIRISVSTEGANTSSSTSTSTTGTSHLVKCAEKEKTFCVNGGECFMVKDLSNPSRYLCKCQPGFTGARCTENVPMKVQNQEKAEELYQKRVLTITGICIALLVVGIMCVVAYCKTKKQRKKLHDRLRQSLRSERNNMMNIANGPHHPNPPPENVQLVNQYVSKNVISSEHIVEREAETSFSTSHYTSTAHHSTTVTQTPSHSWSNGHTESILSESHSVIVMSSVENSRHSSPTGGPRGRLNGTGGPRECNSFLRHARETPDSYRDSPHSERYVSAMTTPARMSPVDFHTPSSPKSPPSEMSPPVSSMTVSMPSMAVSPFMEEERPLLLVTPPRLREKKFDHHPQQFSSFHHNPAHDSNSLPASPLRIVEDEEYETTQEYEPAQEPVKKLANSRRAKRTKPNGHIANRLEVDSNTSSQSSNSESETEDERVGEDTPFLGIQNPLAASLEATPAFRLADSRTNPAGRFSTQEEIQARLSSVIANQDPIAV

For `COC(=O)[C@@]1(CCC(=O)OC(C)(C)C)COC(c2ccc(OCCCO)cc2)=N1`, the composite z-score was 1.47 in experiment [1]; -1.53 in experiment [2]; -0.212 in experiment [3]; -1.92 in experiment [4]; -1.89 in experiment [5]; -0.312 in experiment [6]. Also, the composite z-score in experiment [7] was 0.256; in [9] it was -0.311; in [10] it was -0.405; in experiment [11], -0.964; in experiment [15], -0.771; in experiment [17], 0.0399. For the same compound, the results for the composite z-score in experiment [18], in experiment [19] and in experiment [20] were -1.99, -1.84 and -0.36, respectively. Besides, the z-score is -0.44 (inactive) in [8]; -1.42 (inactive) in experiment [12]; -0.502 (inactive) in [13]; -0.752 (inactive) in experiment [14]; 0.989 (inactive) in experiment [16].
With `O=C(N1CCCCC1)[C@@]1(Cc2ccccc2)N=C(c2ccc(OCCCO)cc2)O[C@H]1c1ccccc1`, the composite z-score in experiment [1] was 0.994; in experiment [2], 2; in experiment [3] it was 0.103; in [4], 0.235; in experiment [5] it was 1.58; in [6], 1.05. Also, the composite z-score in experiment [7] is 1.02; in [9] it was 1.52; in experiment [10], -0.146; in [11], 1.18; in [15], 2.99; in experiment [17] it was 0.429. The results for the composite z-score in [18], in experiment [19] and in experiment [20] were 0.368, 0.966 and 0.293, respectively. Moreover, the z-score in experiment [8] is -3.21 (inactive); in [12], -0.997 (inactive); in experiment [13] it was -2.65 (inactive); in experiment [14], 4.43 (inactive); in experiment [16], 0.668 (inactive).
`Cc1ccc(N2C(=O)c3ccccc3[C@](C)(C(=O)NC3CC3)[C@@H]2c2ccc(CO)cc2)nc1`: the composite z-score in experiment [1] is 0.879; in [2], -0.241; in experiment [3] it was -0.0948; in experiment [4], -0.325; in experiment [5] it was -0.344; in [6], -0.474. Further, the composite z-score was -0.0515 in experiment [7]; 0.406 in experiment [9]; -0.0047 in [10]; -0.349 in experiment [11]; 0.244 in experiment [15]; 0.149 in experiment [17]. In addition, the composite z-score is 0.381 in experiment [18], -0.591 in experiment [19] and -0.0564 in experiment [20]. Also, the z-score was 0.843 (inactive) in [8]; 0.0474 (inactive) in experiment [12]; -0.981 (inactive) in experiment [13]; -0.69 (inactive) in experiment [14]; 0.949 (inactive) in experiment [16].
Regarding `[N-]=[N+]=NCc1ccccc1C[C@@]1(C(=O)O)N=C(c2ccc(OCCCO)cc2)O[C@@H]1c1ccccc1`, the composite z-score in experiment [1] is 0.673; in [2], -0.231; in [3], -0.134; in experiment [4], -0.927; in experiment [5] it was -0.0526; in experiment [6], 1.86. Besides, the composite z-score is 0.754 in experiment [7]; 0.0724 in experiment [9]; -0.226 in experiment [10]; 0.244 in experiment [11]; 2.45 in experiment [15]; 0.0424 in experiment [17]. In addition, the results for the composite z-score in [18], in [19] and in experiment [20] were -0.811, -0.364 and -0.221, respectively. Further, the z-score is -1.08 (inactive) in [8]; -0.921 (inactive) in experiment [12]; -1.23 (inactive) in experiment [13]; -1.22 (inactive) in experiment [14]; 0.41 (inactive) in experiment [16].
Regarding `C=CCC(OC(C)=O)[C@@H]1[C@@H](N(Cc2cc3ccccc3o2)C(=O)c2ccc(-c3ccccc3)cc2)c2cc(OCCCO)ccc2N1C(=O)c1ccc(-c2ccccc2)cc1` (stereo not given in full), the composite z-score in [1] was 0.218; in experiment [2], -0.352; in experiment [3], -0.0985; in experiment [4], 0.0925; in experiment [5], 0.11; in experiment [6], -0.196. Also, the composite z-score is -0.714 in [7]; 0.105 in [9]; -0.0994 in [10]; -0.527 in experiment [11]; 0.94 in experiment [15]; 0.0711 in experiment [17]. In addition, the composite z-score was -0.397 in experiment [18], -0.402 in experiment [19] and -0.0444 in experiment [20]. Besides, the z-score in experiment [8] was -1.24 (inactive); in [12] it was 1.13 (inactive); in experiment [13] it was 0.0977 (inactive); in [14], 1.38 (inactive); in experiment [16] it was 1.95 (inactive).
In the case of `COc1ccc([Si](C)(C)[C@@H]2[C@@H](CC(=O)N3CCC[C@H]3CO)O[C@]3(C(=O)N(Cc4ccc(N5CCC5=O)cc4)c4ccccc43)[C@H]2C)cc1`, the composite z-score was -0.142 in experiment [1]; 0.783 in experiment [2]; -0.071 in experiment [3]; 0.66 in [4]; 0.747 in experiment [5]; 0.583 in experiment [6]. Also, the composite z-score is 1.07 in experiment [7]; 0.187 in experiment [9]; 0.245 in [10]; 1.55 in [11]; 2.12 in experiment [15]; -0.166 in [17]. Also, the values for the composite z-score in [18], in experiment [19] and in experiment [20] were 1.16, 0.708 and 0.0408, respectively. Moreover, the z-score in experiment [8] was -1.17 (inactive); in experiment [12], -0.556 (inactive); in experiment [13], -0.228 (inactive); in experiment [14], -0.69 (inactive); in experiment [16], 0.673 (inactive).
With `CC(C)C[C@@H]1NC(=O)[C@H]2C[C@@H](C(=O)NCCCC[N+](C)(C)C)[C@@H](c3cccc(OCCO)c3)N2C1=O`, the composite z-score in experiment [1] was -0.746; in [2] it was 1.9; in [3], -0.138; in experiment [4], 0.253; in experiment [5] it was -0.942; in experiment [6], 1.95. For the same compound, the composite z-score is 1.43 in experiment [7]; -0.233 in experiment [9]; -0.717 in [10]; 0.617 in [11]; 3.37 in experiment [15]; -0.348 in experiment [17]. In addition, the composite z-score in experiment [18] came out at 1.21; in experiment [19], 1.03; in experiment [20], 0.009. In addition, the z-score in experiment [8] is 0.683 (inactive); in experiment [12], -0.276 (inactive); in experiment [13], -0.262 (inactive); in experiment [14], -2.33 (inactive); in [16], 0.395 (inactive).
On to `COc1c(C)cc(-c2cc3c(c(CCc4ccccc4)n2)[Si](C(C)C)(C(C)C)OC3)cc1C`, for which the composite z-score is -0.496 in experiment [1]; 1.49 in experiment [2]; -0.125 in experiment [3]; 0.358 in experiment [4]; 0.364 in experiment [5]; -0.355 in experiment [6]. The composite z-score in experiment [7] was 0.578; in experiment [9], 0.287; in experiment [10], -0.0346; in experiment [11], 1.42; in experiment [15], 0.778; in experiment [17] it was -0.0866. Besides, the composite z-score in [18] came to 0.288; in experiment [19], 0.34; in experiment [20], 0.0068. Also, the z-score is -0.14 (inactive) in [8]; -0.819 (inactive) in experiment [12]; -1.57 (inactive) in experiment [13]; -0.618 (inactive) in experiment [14]; 2.29 (inactive) in experiment [16].
For the compound `C=C(/C(=C/C[C@H](OC(C)=O)c1cccc(OCCO)c1)c1cc(C(=O)OC)ccc1OC)C(C)C`, the composite z-score in experiment [1] is 0.037; in experiment [2], 0.0106; in experiment [3], -0.128; in experiment [4], 0.437; in experiment [5], -1.02; in experiment [6] it was 1.04. In addition, the composite z-score in experiment [7] is 0.274; in experiment [9], -0.24; in experiment [10] it was 0.0623; in [11] it was 0.359; in [15] it was 0.41; in experiment [17], -0.189. The composite z-score is -0.0168 in [18], -0.609 in experiment [19] and -0.191 in experiment [20]. In addition, the z-score was -0.698 (inactive) in [8]; 0.0359 (inactive) in experiment [12]; -1.37 (inactive) in experiment [13]; -0.954 (inactive) in [14]; 1.73 (inactive) in experiment [16].
